Test results: ChEMBL document CHEMBL3988442, “University of Dundee, Small-Polar-MMV Screening Library” (2021)
For part of these data: Results with a measured potency or affinity are listed apart.

Experiments:
Parameters in all cases: scale not given: direction of the effect not stated beside the values
[1] = biological target: Protein translocase subunit SecA (Escherichia coli (strain K12)) (UniProt P10408); experiment: Assay to Identify E. coli SecA ATPase Inhibitors; assay type: functional; conditions: 30 µM
Protein translocase subunit SecA (Escherichia coli (strain K12)), sequence (P10408 whole entry): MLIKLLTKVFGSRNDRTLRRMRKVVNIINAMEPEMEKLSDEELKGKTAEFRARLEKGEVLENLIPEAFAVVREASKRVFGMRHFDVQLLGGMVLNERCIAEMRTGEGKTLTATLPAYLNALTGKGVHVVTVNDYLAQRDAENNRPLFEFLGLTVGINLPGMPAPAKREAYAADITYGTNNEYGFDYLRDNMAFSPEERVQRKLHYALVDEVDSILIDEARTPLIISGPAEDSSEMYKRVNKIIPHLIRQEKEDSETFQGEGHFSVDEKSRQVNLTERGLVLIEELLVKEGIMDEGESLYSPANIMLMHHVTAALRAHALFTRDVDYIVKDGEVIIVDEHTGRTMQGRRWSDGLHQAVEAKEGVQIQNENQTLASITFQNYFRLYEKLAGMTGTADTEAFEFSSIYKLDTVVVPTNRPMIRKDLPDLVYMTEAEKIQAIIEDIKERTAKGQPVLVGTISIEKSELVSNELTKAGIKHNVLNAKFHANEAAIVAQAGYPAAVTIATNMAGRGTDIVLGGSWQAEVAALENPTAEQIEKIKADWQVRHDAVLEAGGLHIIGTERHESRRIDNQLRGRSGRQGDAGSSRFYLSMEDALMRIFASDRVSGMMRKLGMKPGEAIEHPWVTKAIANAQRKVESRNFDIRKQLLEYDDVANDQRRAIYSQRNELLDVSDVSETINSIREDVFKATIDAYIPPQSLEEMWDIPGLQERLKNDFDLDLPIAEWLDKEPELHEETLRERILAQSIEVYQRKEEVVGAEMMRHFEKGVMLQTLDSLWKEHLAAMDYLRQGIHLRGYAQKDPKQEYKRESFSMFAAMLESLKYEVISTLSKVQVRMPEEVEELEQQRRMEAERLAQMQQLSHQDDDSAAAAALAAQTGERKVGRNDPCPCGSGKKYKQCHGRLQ

[2] = biological target: T1, Ubiquitin-activating enzyme e1, putative (Leishmania donovani (strain BPK282A1)) (UniProt E9BSI1); experiment: Leishmania donovani Ubiquitin Activating Enzyme (LdE1); assay type: functional; conditions: 30 µM
T1 sequence (whole entry): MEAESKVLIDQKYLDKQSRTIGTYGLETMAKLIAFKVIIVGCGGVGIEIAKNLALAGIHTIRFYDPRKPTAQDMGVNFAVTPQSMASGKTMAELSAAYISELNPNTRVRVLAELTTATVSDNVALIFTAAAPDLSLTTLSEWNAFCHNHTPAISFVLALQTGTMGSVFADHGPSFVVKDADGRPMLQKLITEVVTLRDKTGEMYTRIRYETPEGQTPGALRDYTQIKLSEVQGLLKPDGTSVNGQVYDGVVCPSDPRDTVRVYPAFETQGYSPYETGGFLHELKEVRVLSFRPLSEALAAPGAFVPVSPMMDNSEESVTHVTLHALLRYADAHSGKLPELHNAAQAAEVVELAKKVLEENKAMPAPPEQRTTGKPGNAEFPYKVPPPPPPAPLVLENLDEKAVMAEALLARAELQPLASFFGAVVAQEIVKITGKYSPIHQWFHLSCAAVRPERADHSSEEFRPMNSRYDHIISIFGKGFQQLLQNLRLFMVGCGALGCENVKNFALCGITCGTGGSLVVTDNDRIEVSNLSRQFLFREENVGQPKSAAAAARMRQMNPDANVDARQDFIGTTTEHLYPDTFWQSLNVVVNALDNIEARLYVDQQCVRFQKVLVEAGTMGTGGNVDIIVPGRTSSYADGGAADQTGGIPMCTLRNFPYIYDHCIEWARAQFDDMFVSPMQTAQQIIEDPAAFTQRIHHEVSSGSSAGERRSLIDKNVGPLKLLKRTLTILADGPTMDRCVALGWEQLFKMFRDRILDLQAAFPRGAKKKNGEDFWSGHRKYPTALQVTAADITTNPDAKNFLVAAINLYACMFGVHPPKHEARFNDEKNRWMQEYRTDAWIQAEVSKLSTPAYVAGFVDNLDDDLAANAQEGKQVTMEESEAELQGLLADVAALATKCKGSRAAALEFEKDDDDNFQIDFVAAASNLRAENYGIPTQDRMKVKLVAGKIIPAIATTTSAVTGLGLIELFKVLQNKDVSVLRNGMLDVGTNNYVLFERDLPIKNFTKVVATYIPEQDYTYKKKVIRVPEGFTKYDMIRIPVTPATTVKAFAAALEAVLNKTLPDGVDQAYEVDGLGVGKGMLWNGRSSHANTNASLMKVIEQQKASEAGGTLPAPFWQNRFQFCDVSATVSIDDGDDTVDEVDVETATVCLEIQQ

[3] = biological target: AMP-activated protein kinase, AMPK (Homo sapiens) (UniProt P54646+O43741+P54619+Q9UGJ0+Q9Y478+Q13131+Q9UGI9); experiment: AMP-dependent Kinase enzyme assay. An in vitro enzyme assay that detects ADP turnover that is directly proportional to AMPK activity. This uses naive AMPK that is activated during the assay with MK-8722; assay type: functional; conditions: 30 µM
[4] = biological target: Sialic acid-binding Ig-like lectin 9 (Homo sapiens) (UniProt Q9Y336); experiment: Hs-Siglec9 ALPHAscreen SOP 20170721; conditions: 10 µM
Sialic acid-binding Ig-like lectin 9 (Homo sapiens), sequence (Q9Y336 whole entry): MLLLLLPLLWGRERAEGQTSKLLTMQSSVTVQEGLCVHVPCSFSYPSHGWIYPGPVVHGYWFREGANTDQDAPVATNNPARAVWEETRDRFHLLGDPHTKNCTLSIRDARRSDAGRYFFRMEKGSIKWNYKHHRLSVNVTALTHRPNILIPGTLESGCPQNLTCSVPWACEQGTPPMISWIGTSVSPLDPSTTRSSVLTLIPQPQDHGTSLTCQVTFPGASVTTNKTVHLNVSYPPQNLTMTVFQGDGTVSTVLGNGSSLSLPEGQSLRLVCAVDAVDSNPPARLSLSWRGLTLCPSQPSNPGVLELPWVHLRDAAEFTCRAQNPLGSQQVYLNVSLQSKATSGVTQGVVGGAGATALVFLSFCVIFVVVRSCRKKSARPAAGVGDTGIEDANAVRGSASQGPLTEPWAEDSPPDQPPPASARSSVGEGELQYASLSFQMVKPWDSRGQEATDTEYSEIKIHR

Trypanosoma cruzi = experiment: Trypanosoma cruzi phosphomannomutase and mannose-1-phosphate guanylyltransferase assay; assay type: functional; conditions: 10 µM
[5] = biological target: T2, Arginase-2, mitochondrial (Homo sapiens) (UniProt P78540); experiment: in vitro enzyme assay to detect the production of urea directly proportional to the activity of Arginase II; assay type: functional; conditions: 33.3 µM; also: in the data most compounds retested in dose-response had high values
T2 sequence (whole entry): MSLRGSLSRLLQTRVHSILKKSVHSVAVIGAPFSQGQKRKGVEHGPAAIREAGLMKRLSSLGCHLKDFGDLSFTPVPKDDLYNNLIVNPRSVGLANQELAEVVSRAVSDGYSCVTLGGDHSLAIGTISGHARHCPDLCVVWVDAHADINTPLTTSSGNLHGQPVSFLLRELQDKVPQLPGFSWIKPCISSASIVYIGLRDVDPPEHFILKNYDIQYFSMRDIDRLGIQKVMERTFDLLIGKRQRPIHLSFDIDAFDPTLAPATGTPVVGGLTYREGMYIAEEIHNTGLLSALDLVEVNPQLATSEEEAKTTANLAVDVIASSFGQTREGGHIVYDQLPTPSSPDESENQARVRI

[6] = biological target: T3, Proteasome subunit beta (Trypanosoma cruzi) (UniProt O96673); experiment: Trypanosoma cruzi proteasome chymotrypsin-like activity (TcProtChymo) assay.; also: in the data most compounds retested in dose-response had high values; assay type: functional; conditions: 9.37 µM
T3 sequence (whole entry): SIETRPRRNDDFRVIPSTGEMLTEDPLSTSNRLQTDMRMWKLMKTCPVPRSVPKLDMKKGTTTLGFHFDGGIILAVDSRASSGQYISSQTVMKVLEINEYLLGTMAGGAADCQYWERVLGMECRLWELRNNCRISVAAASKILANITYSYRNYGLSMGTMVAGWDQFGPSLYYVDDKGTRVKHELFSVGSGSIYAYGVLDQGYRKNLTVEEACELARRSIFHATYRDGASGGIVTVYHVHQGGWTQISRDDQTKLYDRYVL

Homo sapiens = species: Homo sapiens; experiment: To identify inhibition of the IFN signalling (Jak-Stat) pathway via expression of an eGFP reporter gene under the control of an IFN-stimulated response element (ISRE) containing MxA promoter.; assay type: functional; conditions: 30 µM
[7] = biological target: T4, Tyrosyl-tRNA synthetase, putative (Trypanosoma cruzi (strain CL Brener)) (UniProt Q4DSP6); experiment: Trypanosoma cruzi tyrosyl tRNA synthetase (TcYRS) _High Tyrosine SOP; assay type: functional; conditions: 30 µM; also: in the data most compounds retested in dose-response had high values
T4 sequence (whole entry): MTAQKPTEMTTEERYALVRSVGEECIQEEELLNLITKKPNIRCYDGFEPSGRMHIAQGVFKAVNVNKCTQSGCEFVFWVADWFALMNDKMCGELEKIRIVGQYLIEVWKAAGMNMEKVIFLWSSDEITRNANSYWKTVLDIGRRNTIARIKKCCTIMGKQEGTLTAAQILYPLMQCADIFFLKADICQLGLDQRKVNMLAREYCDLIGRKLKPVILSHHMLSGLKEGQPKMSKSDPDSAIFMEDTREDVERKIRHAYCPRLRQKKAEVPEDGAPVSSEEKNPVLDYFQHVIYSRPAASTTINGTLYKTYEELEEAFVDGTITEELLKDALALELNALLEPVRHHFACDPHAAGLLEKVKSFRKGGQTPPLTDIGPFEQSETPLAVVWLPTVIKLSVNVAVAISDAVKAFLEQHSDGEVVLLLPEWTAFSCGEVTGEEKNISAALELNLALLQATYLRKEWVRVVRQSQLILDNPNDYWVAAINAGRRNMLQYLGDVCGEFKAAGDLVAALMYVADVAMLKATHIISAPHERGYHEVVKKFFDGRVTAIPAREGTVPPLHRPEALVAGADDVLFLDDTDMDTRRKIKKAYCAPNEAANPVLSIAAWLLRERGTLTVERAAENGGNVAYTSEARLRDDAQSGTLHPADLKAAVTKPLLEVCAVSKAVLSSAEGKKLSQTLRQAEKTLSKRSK

[8] = biological target: T4, Tyrosyl-tRNA synthetase, putative (Trypanosoma cruzi (strain CL Brener)); experiment: Trypanosoma cruzi tyrosyl tRNA synthetase (TcYRS) SOP; assay type: functional; conditions: 30 µM
[9] = biological target: Chromo domain-containing protein 1 (Saccharomyces cerevisiae (strain ATCC 204508 / S288c) (Baker's yeast)) (UniProt P32657); experiment: ScCHD-1 Enzyme Inhibition Assay; assay type: functional; conditions: 30 µM; also: in the data most compounds retested in dose-response had high values
Chromo domain-containing protein 1 (Saccharomyces cerevisiae (strain ATCC 204508 / S288c) (Baker's yeast)), sequence (P32657 whole entry, the tested form may be a part): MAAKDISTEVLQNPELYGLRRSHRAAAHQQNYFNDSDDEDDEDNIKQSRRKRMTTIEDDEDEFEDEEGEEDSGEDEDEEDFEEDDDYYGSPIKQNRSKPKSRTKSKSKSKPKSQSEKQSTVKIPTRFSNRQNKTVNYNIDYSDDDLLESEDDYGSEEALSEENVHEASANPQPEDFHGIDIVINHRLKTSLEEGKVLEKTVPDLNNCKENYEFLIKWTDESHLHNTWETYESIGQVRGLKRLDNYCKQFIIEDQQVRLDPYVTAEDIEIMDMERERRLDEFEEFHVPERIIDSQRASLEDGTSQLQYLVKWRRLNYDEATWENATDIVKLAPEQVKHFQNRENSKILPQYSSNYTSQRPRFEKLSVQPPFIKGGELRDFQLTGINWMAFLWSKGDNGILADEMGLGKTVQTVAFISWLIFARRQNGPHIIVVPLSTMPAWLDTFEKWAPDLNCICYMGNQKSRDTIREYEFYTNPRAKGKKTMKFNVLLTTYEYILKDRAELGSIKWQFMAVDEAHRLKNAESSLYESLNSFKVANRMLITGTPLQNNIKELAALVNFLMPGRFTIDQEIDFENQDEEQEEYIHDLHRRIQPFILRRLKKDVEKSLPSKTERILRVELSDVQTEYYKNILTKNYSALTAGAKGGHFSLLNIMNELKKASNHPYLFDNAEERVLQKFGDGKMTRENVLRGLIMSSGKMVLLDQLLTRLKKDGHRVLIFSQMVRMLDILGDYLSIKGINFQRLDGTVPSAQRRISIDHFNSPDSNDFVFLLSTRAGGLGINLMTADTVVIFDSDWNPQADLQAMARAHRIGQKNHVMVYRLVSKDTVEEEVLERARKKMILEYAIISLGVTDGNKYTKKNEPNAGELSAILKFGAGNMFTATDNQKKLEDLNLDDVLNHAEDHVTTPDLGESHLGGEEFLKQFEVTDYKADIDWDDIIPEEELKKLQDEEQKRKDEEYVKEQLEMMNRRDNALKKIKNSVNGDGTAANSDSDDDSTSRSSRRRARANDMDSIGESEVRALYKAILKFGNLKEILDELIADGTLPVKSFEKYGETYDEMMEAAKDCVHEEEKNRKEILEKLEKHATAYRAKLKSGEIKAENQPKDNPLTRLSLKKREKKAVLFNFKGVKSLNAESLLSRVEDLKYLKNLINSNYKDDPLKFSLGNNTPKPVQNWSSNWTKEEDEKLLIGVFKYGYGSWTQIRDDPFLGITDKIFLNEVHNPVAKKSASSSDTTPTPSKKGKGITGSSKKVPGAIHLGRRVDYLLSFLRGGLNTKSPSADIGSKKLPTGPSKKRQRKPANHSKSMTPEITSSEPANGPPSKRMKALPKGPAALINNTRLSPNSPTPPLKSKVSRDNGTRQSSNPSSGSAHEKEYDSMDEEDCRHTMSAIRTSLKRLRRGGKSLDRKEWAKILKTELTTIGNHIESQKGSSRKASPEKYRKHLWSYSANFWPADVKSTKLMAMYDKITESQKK

SMILES: Cc1oc(C)c(C(=O)N2CCCN(Cc3cscn3)CC2)c1C
- Percent Effect [1]: -6.32%
- Percent Effect [2]: 7.79%
- Percent Effect [3]: 7.44%
- Percent Effect [4]: -1.26%
- Percent Effect (Trypanosoma cruzi): -1.47%
- Percent Effect [5]: -2.32%
- Percent Effect [6]: -1.37%
- Percent Effect (Homo sapiens): 14.5%
- Percent Effect [7]: 6.67%
- Percent Effect [8]: 9.41%
- Percent Effect [9]: -15.7%

SMILES: O=C(c1csc(Br)c1)N1CCCC(n2ccnc2)C1 (centres undefined)
- Percent Effect [1]: -3.43%
- Percent Effect [2]: 11.4%
- Percent Effect [3]: -1.54%
- Percent Effect [4]: -8.98%
- Percent Effect (Trypanosoma cruzi): 2.56%
- Percent Effect [5]: -5.38%
- Percent Effect [6]: 2.74%
- Percent Effect (Homo sapiens): -8.54%
- Percent Effect [7]: 2.08%
- Percent Effect [8]: 12.7%
- Percent Effect [9]: 54.1%

SMILES: CC(C)C(=O)NC1CCN(Cc2cccc3c2OCCO3)CC1
- Percent Effect [1]: -2.08%
- Percent Effect [2]: -1.27%
- Percent Effect [3]: 4.8%
- Percent Effect [4]: 0.497%
- Percent Effect (Trypanosoma cruzi): -2.36%
- Percent Effect [5]: 3.66%
- Percent Effect [6]: -2.06%
- Percent Effect (Homo sapiens): 17.1%
- Percent Effect [7]: 2.08%
- Percent Effect [8]: -2.53%
- Percent Effect [9]: -21.1%

SMILES: COc1ccc(-c2noc(CN3CCc4cncnc4C3)n2)cc1
- Percent Effect [1]: -3.37%
- Percent Effect [2]: -15.8%
- Percent Effect [3]: -14.9%
- Percent Effect [4]: 2.94%
- Percent Effect (Trypanosoma cruzi): 7.52%
- Percent Effect [5]: 0%
- Percent Effect [6]: 18.6%
- Percent Effect (Homo sapiens): 8.69%
- Percent Effect [7]: 8.33%
- Percent Effect [8]: 9.76%
- Percent Effect [9]: 25%

SMILES: CC(NC(=O)CNCCn1cccn1)c1ccc2c(c1)CCCC2 (centres undefined)
- Percent Effect [1]: -8.2%
- Percent Effect [2]: 13%
- Percent Effect [3]: -1.74%
- Percent Effect [4]: 15.8%
- Percent Effect (Trypanosoma cruzi): 3.37%
- Percent Effect [5]: -6.41%
- Percent Effect [6]: 9.46%
- Percent Effect (Homo sapiens): -3.61%
- Percent Effect [7]: 12.6%
- Percent Effect [8]: 26.8%
- Percent Effect [9]: -9.3%

SMILES: CNc1cc(CNC(=O)c2ccccc2)nc(-c2ccncc2)n1
- Percent Effect [1]: -5.75%
- Percent Effect [2]: 9.46%
- Percent Effect [3]: 9.36%
- Percent Effect [4]: -2.66%
- Percent Effect (Trypanosoma cruzi): 3.56%
- Percent Effect [5]: -71.7%
- Percent Effect [6]: 15.8%
- Percent Effect (Homo sapiens): 1.41%
- Percent Effect [7]: 5.38%
- Percent Effect [8]: 14.3%
- Percent Effect [9]: -13.8%

SMILES: O=S(=O)(Cc1ccccc1)N1CCCn2cnc(CN3CCCC3)c2C1
- Percent Effect [1]: -3.85%
- Percent Effect [2]: 8%
- Percent Effect [3]: 20.1%
- Percent Effect [4]: -0.361%
- Percent Effect (Trypanosoma cruzi): -4.44%
- Percent Effect [5]: -57.5%
- Percent Effect [6]: 5.3%
- Percent Effect (Homo sapiens): -10%
- Percent Effect [7]: 6.25%
- Percent Effect [8]: -7.5%
- Percent Effect [9]: -6.67%

SMILES: c1ccc(-c2cnc(CN3CCCC3Cn3cncn3)o2)cc1 (centres undefined)
- Percent Effect [1]: -2.46%
- Percent Effect [2]: 5.06%
- Percent Effect [3]: -0.0232%
- Percent Effect [4]: -1.55%
- Percent Effect (Trypanosoma cruzi): -2.93%
- Percent Effect [5]: 2.66%
- Percent Effect [6]: -0.737%
- Percent Effect (Homo sapiens): 10.6%
- Percent Effect [7]: 7.39%
- Percent Effect [8]: 13.9%
- Percent Effect [9]: -8.4%

SMILES: O=C(CCCn1cncn1)NC1(c2ccccc2)CCC1
- Percent Effect [1]: -7.52%
- Percent Effect [2]: 7.79%
- Percent Effect [3]: 1.86%
- Percent Effect [4]: 8.16%
- Percent Effect (Trypanosoma cruzi): -6%
- Percent Effect [5]: -11%
- Percent Effect [6]: 13.6%
- Percent Effect (Homo sapiens): 15.5%
- Percent Effect [7]: 3.23%
- Percent Effect [8]: 11.1%
- Percent Effect [9]: -1%
